# Measured values published in PubChem BioAssay (NCI).
# Compounds without any hit were thinned out: in the full panel of roughly 79,000, 15% have a hit. Values without a mark were called inactive. Active and inactive are the calls of the source. No stated cut-off is given here; in the data, active means growth inhibition above about 70%; inactive means the rest.
# Key:
# [1] = NCI Yeast Anticancer Drug Screen. Data for the rad52 strain (AID 147);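 further: 0% = growth of vehicle-treated control cultures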; conditions: S. cerevisiae rad52 mutant growth inhibition, stronger effect = higher value
# In short: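 Inhibition of yeast growth, referenced to vehicle controls, was the measured output for a strain with defective DNA damage repair.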
# [2] = NCI Yeast Anticancer Drug Screen. Data for the wt1 strain (AID 149);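 further: 0% = growth of vehicle-treated wt1 cultures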; conditions: S. cerevisiae wt1 strain (SPY 50644) growth inhibition, stronger effect = higher value
# In short: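 Growth inhibition read against vehicle controls after compound exposure of the wt1 yeast strain.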
# [3] = NCI Yeast Anticancer Drug Screen. Data for the rad50EPP+ strain (AID 151);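 further: 0% = growth of vehicle-treated control cultures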; conditions: S. cerevisiae rad50 mutant strain, stronger effect = higher value
# In short: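 Genetically defined yeast (rad50EPP+, DNA damage repair alteration) is grown with compound, and inhibition of growth is expressed relative to vehicle-treated controls.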
# [4] = NCI Yeast Anticancer Drug Screen. Data for the mgt1 strain (AID 153); conditions: S. cerevisiae mgt1 mutant growth inhibition, stronger effect = higher value
# In short: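 In the mgt1 strain, test compounds were added and growth inhibition was determined relative to vehicle-treated controls.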
# [5] = NCI Yeast Anticancer Drug Screen. Data for the rad50 strain (AID 155);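 further: 0% = growth of vehicle-only cultures of the same strain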; conditions: S. cerevisiae rad50 strain growth inhibition, stronger effect = higher value
# In short: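 Readout: growth inhibition relative to vehicle-treated cultures. Compound exposure was carried out in a genetically defined yeast strain deficient in DNA damage repair.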
# [6] = NCI Yeast Anticancer Drug Screen. Data for the mec2-1 strain (AID 157); conditions: S. cerevisiae mec2-1 strain, stronger effect = higher value
# In short: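 Each compound was tested on mec2-1 yeast, a strain altered in DNA damage repair or cell cycle control. Growth inhibition is reported relative to vehicle.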
# [7] = NCI Yeast Anticancer Drug Screen. Data for the rad14 strain (AID 159);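 further: 0% = growth of vehicle-treated control cultures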; conditions: S. cerevisiae rad14 strain growth inhibition, stronger effect = higher value
# In short: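 Growth inhibition vs vehicle controls; genetically altered yeast strain (DNA damage repair defect) treated with test compounds.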
# [8] = NCI Yeast Anticancer Drug Screen. Data for the sgs1 mgt1 strain (AID 161);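 further: 0% = growth of cultures given vehicle only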; conditions: S. cerevisiae sgs1 mgt1 strain, stronger effect = higher value
# In short: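 Inhibition of yeast growth, normalised to vehicle-treated controls, is reported for a strain bearing genetic alterations in DNA damage repair.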
# [9] = NCI Yeast Anticancer Drug Screen. Data for the CLN2oe strain (AID 163);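 further: 0% = growth of vehicle-only control cultures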; conditions: S. cerevisiae CLN2oe strain, stronger effect = higher value
# In short: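 First, the altered yeast strain was treated with each compound; second, its growth was measured; finally, inhibition was derived by comparison with vehicle controls.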
# [10] = NCI Yeast Anticancer Drug Screen. Data for the cln2 rad14 strain (AID 165);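 further: 0% = growth equal to vehicle treated cultures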; conditions: S. cerevisiae cln2 rad14 strain, stronger effect = higher value
# In short: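 Test compounds were added to cln2 rad14 yeast cultures; inhibition of growth was then determined by comparison with vehicle treatment.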
# [11] = NCI Yeast Anticancer Drug Screen. Data for the bub3 strain (AID 167); conditions: S. cerevisiae bub3 mutant strain, stronger effect = higher value
# In short: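 Readout: yeast growth inhibition, expressed relative to vehicle-only wells. The test organism is a mutant strain from a panel with lesions in DNA repair or checkpoint genes.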
# [12] = NCI Yeast Anticancer Drug Screen. Data for the mlh1 strain (AID 171);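 further: 0% = growth of vehicle-treated control cultures of the same strain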; conditions: S. cerevisiae mlh1 strain growth inhibition, stronger effect = higher value
# In short: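 Inhibition values reflect reduced yeast growth in the presence of compound, referenced to vehicle controls, using a strain chosen for its alteration in DNA repair or cell cycle control.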
# [13] = NCI Yeast Anticancer Drug Screen. Data for the sgs1 strain (AID 173);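 further: 0% = growth of vehicle-only control cultures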; conditions: S. cerevisiae sgs1 mutant, stronger effect = higher value
# In short: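 Vehicle-treated cultures served as reference for growth inhibition of a yeast strain altered in DNA damage repair or cell cycle control after compound exposure.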
# [14] = NCI Yeast Anticancer Drug Screen. Data for the mlh1 rad18 strain (AID 175); conditions: S. cerevisiae mlh1 rad18 strain growth inhibition, stronger effect = higher value
# In short: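 Inhibition values reflect reduced growth of mutant yeast versus vehicle-treated controls following compound exposure; the mutations affect DNA damage repair.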
# [15] = NCI Yeast Anticancer Drug Screen. Data for the rad18 strain (AID 177); conditions: S. cerevisiae rad18 mutant growth inhibition, stronger effect = higher value
# In short: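 Steps: expose repair-mutant yeast to compound; measure growth; express as inhibition relative to vehicle control.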
# [16] = at 5.0 µM (retest, dose inferred, filed as 0.5)
# [17] = at 50.0 µM (retest, dose inferred, filed as 5.0)
structure (smiles),measurement,setting,value
COC1/C=C\C=C(/C)C(=O)NC2=CC(=O)C(=O)C(=C2O)CC(C)CC(OC)C(O)C(C)/C=C(\C)C1OC(N)=O (stereo not drawn),growth inhibition,[1]; at 1.2 µM,24%
same,growth inhibition,[1]; at 3.7 µM,32%
same,growth inhibition,[1]; at 11.0 µM,94% (active)
same,growth inhibition,[1]; at 33.0 µM,98% (active)
same,growth inhibition,[1]; at 100.0 µM,97% (active)
same,growth inhibition,[2]; at 1.2 µM,10%
same,growth inhibition,[2]; at 3.7 µM,-17%
same,growth inhibition,[2]; at 11.0 µM,86% (active)
same,growth inhibition,[2]; at 33.0 µM,95% (active)
same,growth inhibition,[2]; at 100.0 µM,94% (active)
same,growth inhibition,[3]; at 1.2 µM,15%
same,growth inhibition,[3]; at 3.7 µM,2%
same,growth inhibition,[3]; at 11.0 µM,3%
same,growth inhibition,[3]; at 33.0 µM,7%
same,growth inhibition,[3]; at 100.0 µM,46%
same,growth inhibition,[4]; at 1.2 µM,-10%
same,growth inhibition,[4]; at 3.7 µM,28%
same,growth inhibition,[4]; at 11.0 µM,90% (active)
same,growth inhibition,[4]; at 33.0 µM,96% (active)
same,growth inhibition,[4]; at 100.0 µM,95% (active)
same,growth inhibition,[5]; at 1.2 µM,17%
same,growth inhibition,[5]; at 3.7 µM,40%
same,growth inhibition,[5]; [16],-17%
same,growth inhibition,[5]; at 11.0 µM,94% (active)
same,growth inhibition,[5]; at 33.0 µM,96% (active)
same,growth inhibition,[5]; [17],94% (active)
same,growth inhibition,[5]; at 50.0 µM,87.5% (active)
same,growth inhibition,[5]; at 100.0 µM,95% (active)
same,growth inhibition,[6]; at 1.2 µM,-12%
same,growth inhibition,[6]; at 3.7 µM,50%
same,growth inhibition,[6]; [16],56%
same,growth inhibition,[6]; at 11.0 µM,94% (active)
same,growth inhibition,[6]; at 33.0 µM,96% (active)
same,growth inhibition,[6]; [17],97% (active)
same,growth inhibition,[6]; at 50.0 µM,89.8% (active)
same,growth inhibition,[6]; at 100.0 µM,95% (active)
same,growth inhibition,[7]; at 1.2 µM,-13%
same,growth inhibition,[7]; at 3.7 µM,-10%
same,growth inhibition,[7]; at 11.0 µM,91% (active)
same,growth inhibition,[7]; at 33.0 µM,95% (active)
same,growth inhibition,[7]; at 100.0 µM,95% (active)
same,growth inhibition,[8]; [16],13%
same,growth inhibition,[8]; [17],95% (active)
same,growth inhibition,[8]; at 50.0 µM,89.8% (active)
same,growth inhibition,[9]; at 1.2 µM,-32%
same,growth inhibition,[9]; at 3.7 µM,34%
same,growth inhibition,[9]; at 11.0 µM,94% (active)
same,growth inhibition,[9]; at 33.0 µM,95% (active)
same,growth inhibition,[9]; at 100.0 µM,94% (active)
same,growth inhibition,[10]; [16],45%
same,growth inhibition,[10]; [17],96% (active)
same,growth inhibition,[10]; at 50.0 µM,77.8% (active)
same,growth inhibition,[11]; at 1.2 µM,-6%
same,growth inhibition,[11]; at 3.7 µM,51%
same,growth inhibition,[11]; [16],67%
same,growth inhibition,[11]; at 11.0 µM,93% (active)
same,growth inhibition,[11]; at 33.0 µM,96% (active)
same,growth inhibition,[11]; [17],97% (active)
same,growth inhibition,[11]; at 50.0 µM,86.2% (active)
same,growth inhibition,[11]; at 100.0 µM,95% (active)
same,growth inhibition,[12]; at 1.2 µM,-5%
same,growth inhibition,[12]; at 3.7 µM,11%
same,growth inhibition,[12]; at 11.0 µM,89% (active)
same,growth inhibition,[12]; at 33.0 µM,94% (active)
same,growth inhibition,[12]; at 100.0 µM,94% (active)
same,growth inhibition,[13]; at 1.2 µM,28%
same,growth inhibition,[13]; at 3.7 µM,36%
same,growth inhibition,[13]; at 11.0 µM,91% (active)
same,growth inhibition,[13]; at 33.0 µM,96% (active)
same,growth inhibition,[13]; at 100.0 µM,95% (active)
same,growth inhibition,[14]; [16],33%
same,growth inhibition,[14]; [17],92% (active)
same,growth inhibition,[14]; at 50.0 µM,83.2% (active)
same,growth inhibition,[15]; at 1.2 µM,12%
same,growth inhibition,[15]; at 3.7 µM,3%
same,growth inhibition,[15]; at 11.0 µM,91% (active)
same,growth inhibition,[15]; at 33.0 µM,96% (active)
same,growth inhibition,[15]; at 100.0 µM,95% (active)
